# Laboratory results from PubChem BioAssay (EPA / NIEHS).
# Active and inactive are the calls of the source. How the source made its calls: active means hit-call score of the fitted dose curve at least 0.9, where 1 is the maximum; inactive means score below 0.9.
# Biological target: Estrogen receptor (Homo sapiens) (UniProt P03372)
# Assay: CCTE_Deisenroth_AIME_384WELL_LUC_Shift: CCTE's 384-well Estrogen Receptor Transactivation Assay with AIME metabolic competence data shift (ERTA luciferase; difference in metabolism positive and negative), Deisenroth Lab (AID 2284041);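 further: shift is response with S9 minus without S9 so positive means metabolism raised ER signal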
# Experimental: CCTE_Deisenroth_AIME_384WELL (AIME metabolism assay) is a cell-based, single-readout assay that uses VM7Luc4E2, a human mammary gland/breast cell line, with measurements taken at 24 hour after chemical dosing in a 384-well plate.CCTE_Deisenroth_AIME_384WELL_LUC_Shift is one of two analysis components calculated from the CCTE_Deisenroth_AIME_384WELL assay. […] AIME is optimized to impart phase I hepatic metabolism using phenobarbital/beta-naphthoflavone induced hepatic S9 from male Sprague Dawley rats. Parent chemicals are incubated for 2 hours in the AIME assay prior to transfer to the VM7Luc ERTA assay plate. […] The metabolic curve shift response is defined as the pairwise difference between the positive (AEID 2488) and negative (AEID 2490) normalized response values at each concentration for a given chemical across replicate experiments. The pairwise differences form the basis for a concentration-response curve. Standard curve fit analysis identfiied chemicals where the calculated shift was greater than the shift-derived baseline cutoff. A positive hit designation in this endpoint indicates a significant shift trend in the positive direction for bioactivation.
# The AIME procedure consists of a preparative "pre-stamping" step using a barium chloride/poly-L-lysine (PLL) solution followed by "stamping" the lid in alginate-hepatic S9 (metabolism positive) or alginate-water (metabolism negative) to form microspheres. Once stamping is completed, the AIME lids are placed in duplicate microplates (metabolism positive or negative) containing chemical solutions and incubated for two hours to facilitate metabolic reactions. The conditioned medium, containing parent chemical or metabolites, is then transferred to the cell-based VM7Luc Estrogen Receptor Transactivation Assay (ERTA) for 24 hours. A typical experimental design tests a 10-point concentration series (0.002 - 200 uM) for 8 compounds (96-well format)1 or 32 compounds (384-well format)2 in single technical replicate. AIME assay controls include trans-stilbene (bioactivated control) and ethylparaben (bioinactivated control). ERTA assay plate controls include 17-beta estradiol (positive control) and DMSO (solvent control). Experiments typically comprise a minimum of four experimental replicates (n=4).
# Chain of Estrogen receptor (Homo sapiens) (P03372 whole entry, looked up): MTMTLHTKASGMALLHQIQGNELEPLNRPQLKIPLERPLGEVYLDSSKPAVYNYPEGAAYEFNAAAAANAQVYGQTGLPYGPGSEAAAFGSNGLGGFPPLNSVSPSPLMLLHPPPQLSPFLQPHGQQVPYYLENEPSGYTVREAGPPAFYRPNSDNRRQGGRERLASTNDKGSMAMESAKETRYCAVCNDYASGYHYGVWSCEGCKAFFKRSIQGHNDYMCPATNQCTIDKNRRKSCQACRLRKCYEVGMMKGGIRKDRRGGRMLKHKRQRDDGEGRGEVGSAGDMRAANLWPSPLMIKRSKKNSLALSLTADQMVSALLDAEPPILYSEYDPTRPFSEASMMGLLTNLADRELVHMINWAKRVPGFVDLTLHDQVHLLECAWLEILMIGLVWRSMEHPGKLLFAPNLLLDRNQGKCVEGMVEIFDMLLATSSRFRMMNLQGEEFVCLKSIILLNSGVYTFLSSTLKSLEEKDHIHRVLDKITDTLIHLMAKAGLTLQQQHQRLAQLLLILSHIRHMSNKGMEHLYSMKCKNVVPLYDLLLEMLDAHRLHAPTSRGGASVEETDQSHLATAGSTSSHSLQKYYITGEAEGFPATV
row,SMILES,outcome
1,O=C(c1ccccc1)c1ccc(O)cc1O,inactive
2,CCOC(OCC)OCC,inactive
3,CC(=O)CCC(C)C,inactive
4,N#Cc1ccccc1O,inactive
5,CCCCCCCC/C=C\CCCCCCCC(=O)OCC(O)CO (stereo not drawn),inactive
6,CC(C)(C)c1cc(Cc2cc(C(C)(C)C)c(O)c(C(C)(C)C)c2)cc(C(C)(C)C)c1O,inactive
7,CC(C)OC=O,inactive
8,CCCCOC(=O)C(C)O (stereo not drawn),inactive
9,OCC1CCCO1 (stereo not drawn),inactive
10,O=C1C=CC(=O)N1c1ccccc1,inactive
11,Cc1ccc(O)c(-n2nc3ccccc3n2)c1,inactive
12,CCCCCCCC/C=C\CCCCCCCC(=O)N(C)CC(=O)O,inactive
13,CCN=C1C=CC(=C(c2ccc(N(CC)CC)cc2)c2ccc(N(CC)CC)cc2)c2ccccc21,inactive
